Source: a collection of fitness landscapes (doi:10.1016/j.celrep.2020.107928)
Whole data set: some 81,000 sequences, median “one-hybrid fitness for binding parS DNA” near -0.17, cut for the highest 2% near 0.51. This excerpt belongs to a sample that is enriched for the highest values.

B1: Caulobacter ParB omega fusion; a variant is named by its letters at X, in order, B8GW30 (parent)
chain: MESVVVGEPGMSEGRRGLGRGLSALLGEVDAAPAQAPGEQLGGSREAPIEILQRNPDQPRRTFREEDLEDLSNSIREKGVLQPILVRPSPDTAGEYQIVAGERAWRAAQRAGLKTVPIMVRELDDLAVLEIGIIENVQRADLNVLEEALSYKVLMEKFERTQENIAQTIGKSXSHVANXMRLLXLPDEVQSYLVSGELTAXHARAIAAAADPVALAKQIIEGGLSVRETEALARKAPNLSAGKSKGGRPPRVKDTDTQALESDLSSVLGLDVSIDHRGSTGTLTITYATLEQLDDLCNRLTRGI

Variants of: B1
Test: one-hybrid fitness for binding parS DNA (scaled: cognate 1, non-cognate 0); higher = stronger binding
Conditions: with parS DNA site
Procedure, shortened: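 Fitness here means the log change in variant-to-wild-type read ratio between plasmids sequenced before and after selection. That scale was set so cognate equals 1 and non-cognate equals 0. The selection was a bacterial one-hybrid screen of Caulobacter ParB libraries, four specificity codons randomised, in E. coli USO carrying a HIS3 reporter with the site 19 bp from the promoter, grown 48 hours at 37°C on M9-minus-histidine with 0.1 mM IPTG and 5 mM 3-AT.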

| Variant | one-hybrid fitness for binding parS DNA |
| --- | --- |
| EWSG | ≤ 0.2 |
| QKNH | ≤ 0.2 |
| APDA | ≤ 0.2 |
| RTGA | 0.679 |
| ETGA | ≤ 0.2 |
| DFGA | ≤ 0.2 |
| PFGA | ≤ 0.2 |
| RFGA | 0.531 |
| DMGA | ≤ 0.2 |
| RCGA | 0.653 |
| DTGA | ≤ 0.2 |
| RWGA | 0.386 |
| RPGA | ≤ 0.2 |
| RMGA | 0.573 |
| NTKT | ≤ 0.2 |
| QYPA | ≤ 0.2 |
| WNKI | ≤ 0.2 |
| RSGA | 0.597 |
| RNGA | 0.496 |
| RAGA | 0.595 |
| RHGA | 0.546 |
| NLGA | ≤ 0.2 |
| DLGA | ≤ 0.2 |
| DAGA | ≤ 0.2 |
| RLGA | 0.617 |
| REGA | ≤ 0.2 |

| Variant | one-hybrid fitness for binding parS DNA |
| --- | --- |
| VGER | ≤ 0.2 |
| ETLC | ≤ 0.2 |
| ETVR | ≤ 0.2 |
| LAFP | ≤ 0.2 |
| GGRS | ≤ 0.2 |
| KQSE | ≤ 0.2 |
| PDSM | ≤ 0.2 |
| LRGD | ≤ 0.2 |
| RPEC | ≤ 0.2 |
| RLEC | 0.947 |
| RLEI | ≤ 0.2 |
| RKEQ | ≤ 0.2 |
| RLER | ≤ 0.2 |
| RMEN | 0.369 |
| RDEC | ≤ 0.2 |
| RMEC | 0.878 |
| RCEC | 0.866 |
| RKEC | 0.893 |
| RMEH | ≤ 0.2 |
| RKEI | ≤ 0.2 |
| LRQY | ≤ 0.2 |
| VQGR | ≤ 0.2 |
| HFMV | ≤ 0.2 |
| TEEC | ≤ 0.2 |
| FLDS | ≤ 0.2 |
| HFDS | ≤ 0.2 |

| Variant | one-hybrid fitness for binding parS DNA |
| --- | --- |
| QTWK | ≤ 0.2 |
| CLLK | ≤ 0.2 |
| TGRC | ≤ 0.2 |
| RAEM | 0.246 |
| RIEY | 0.338 |
| RHEC | 0.851 |
| RAER | ≤ 0.2 |
| RAEC | 0.807 |
| RREC | 0.731 |
| RIEC | 0.791 |
| RHEF | ≤ 0.2 |
| RIER | ≤ 0.2 |
| RHEQ | 0.223 |
| RREH | ≤ 0.2 |
| RREP | ≤ 0.2 |
| GGWR | ≤ 0.2 |
| ITFG | ≤ 0.2 |
| ITHW | ≤ 0.2 |
| KYTR | ≤ 0.2 |
| QQLK | ≤ 0.2 |
| YTGV | ≤ 0.2 |
| RTEC | 0.874 |
| RSED | ≤ 0.2 |
| RTEY | 0.414 |
| RSEN | 0.333 |
| NFEC | ≤ 0.2 |

| Variant | one-hybrid fitness for binding parS DNA |
| --- | --- |
| RFEC | 0.727 |
| RFEI | ≤ 0.2 |
| RSEC | 0.739 |
| RTEK | ≤ 0.2 |
| YRPK | ≤ 0.2 |
| DVSL | ≤ 0.2 |
| PMLT | ≤ 0.2 |
| QLTV | ≤ 0.2 |
| RLQW | 0.245 |
| SPHY | ≤ 0.2 |
| KVAV | ≤ 0.2 |
| NKDH | ≤ 0.2 |
| AYAS | ≤ 0.2 |
| MADT | ≤ 0.2 |
| LSCT | ≤ 0.2 |
| RCSA | 0.575 |
| NTSA | ≤ 0.2 |
| RSSA | 0.583 |
| NASA | ≤ 0.2 |
| RWSA | 0.429 |
| RDSA | ≤ 0.2 |
| RPSA | ≤ 0.2 |
| DASA | ≤ 0.2 |
| DTSA | ≤ 0.2 |
| RTSA | 0.591 |
| RASA | 0.595 |

| Variant | one-hybrid fitness for binding parS DNA |
| --- | --- |
| RGSA | 0.399 |
| CEWG | ≤ 0.2 |
| PPVE | ≤ 0.2 |
| RGTE | ≤ 0.2 |
| VPLK | ≤ 0.2 |
| LSLN | ≤ 0.2 |
| KMRA | ≤ 0.2 |
| APLY | ≤ 0.2 |
| YCRA | ≤ 0.2 |
| PHDR | ≤ 0.2 |
| INAG | ≤ 0.2 |
| SFSA | ≤ 0.2 |
| DLSA | ≤ 0.2 |
| RFSA | 0.572 |
| RMSA | 0.59 |
| CFSA | ≤ 0.2 |
| DHSA | ≤ 0.2 |
| NMSA | ≤ 0.2 |
| RESA | ≤ 0.2 |
| RLSA | 0.587 |
| RHSA | 0.515 |
| QQWL | ≤ 0.2 |
| HSTQ | ≤ 0.2 |
| QIPS | ≤ 0.2 |
| NIHV | ≤ 0.2 |
| LAFG | ≤ 0.2 |

| Variant | one-hybrid fitness for binding parS DNA |
| --- | --- |
| NNTV | ≤ 0.2 |
| SRTI | ≤ 0.2 |
| LHLI | ≤ 0.2 |
| FTFT | ≤ 0.2 |
| RKAR | ≤ 0.2 |
| RKFT | 0.771 |
| RKAT | 0.818 |
| RKFH | 0.211 |
| RKAK | ≤ 0.2 |
| RKFD | ≤ 0.2 |
| TVYC | ≤ 0.2 |
| QLDE | ≤ 0.2 |
| GTYL | ≤ 0.2 |
| NKHA | ≤ 0.2 |
| RKYA | 0.579 |
| RKSA | 0.717 |
| RKQA | 0.712 |
| RKPA | 0.223 |
| RKHA | 0.67 |
| RKIA | 0.451 |
| AYMW | ≤ 0.2 |
| WTLN | ≤ 0.2 |
| CKRT | ≤ 0.2 |
| VEKG | ≤ 0.2 |
| ALQI | ≤ 0.2 |
| MAKW | ≤ 0.2 |

| Variant | one-hybrid fitness for binding parS DNA |
| --- | --- |
| GFDC | ≤ 0.2 |
| WTHF | ≤ 0.2 |
| RKLA | 0.547 |
| RKRA | 0.774 |
| RKGA | 0.694 |
| NKRA | ≤ 0.2 |
| QRWL | ≤ 0.2 |
| LNLV | ≤ 0.2 |
| PQAL | ≤ 0.2 |
| PVGY | ≤ 0.2 |
| PLAI | ≤ 0.2 |
| RIYW | 0.296 |
| NVVA | ≤ 0.2 |
| DVVA | ≤ 0.2 |
| RVVA | 0.565 |
| RVKA | 0.756 |
| DVKA | ≤ 0.2 |
| SVKA | ≤ 0.2 |
| ALNW | ≤ 0.2 |
| ACFK | ≤ 0.2 |
| PSMV | ≤ 0.2 |
| RLPA | 0.376 |
| RSIA | 0.474 |
| RMPA | 0.393 |
| RMIA | 0.537 |
| RLIA | 0.592 |

| Variant | one-hybrid fitness for binding parS DNA |
| --- | --- |
| RWIA | 0.295 |
| RPIA | ≤ 0.2 |
| RCIA | 0.551 |
| RTIA | 0.542 |
| RTPA | 0.363 |
| VHRF | ≤ 0.2 |
| NYLC | ≤ 0.2 |
| ALEW | ≤ 0.2 |
| NIYW | ≤ 0.2 |
| RARY | 0.552 |
| RRDY | 0.289 |
| RAYY | 0.501 |
| RRNY | 0.727 |
| RADY | 0.389 |
| RRRY | 0.812 |
| RCQY | 0.493 |
| RRYY | 0.28 |
| RCNY | 0.482 |
| RMQY | 0.546 |
| RPQY | ≤ 0.2 |
| RRFY | 0.274 |
